Assay outcomes: PubChem BioAssay, National Center for Advancing Translational Sciences (NCATS)
Shown are actives, neighbours in structure and some others; about 21% of the full set was active somewhere.
Shiga inhibitor: A qHTS for Small Molecule Inhibitors of Shiga Toxin; Vero cells, Shiga toxin protein synthesis inhibition reporter; inhibition, % at 38.7 µM; hit rate 9.2% among 290,000; AID 2315, 2010; in the data active = inhibition mostly above about 28%, no sharp cut-off; inactive = mostly below about 43%; also: 0% is about no effect
FBPA Giardia inh: qHTS Assay for Inhibitors of Fructose-1,6-bisphosphate Aldolase from Giardia Lamblia; A8B2U2; hit rate 0.71% among 290,000; Potency, µM (series often up to 59.6 µM), without a hit: at the top dose activity, negative = inhibition, hits mostly inhibitors; purified Giardia FBPA; also: potency is read from the fitted curve at half-maximal effect; % is scaled to controls: 0 for no effect and ±100 for the full control effect; nearly all actives have a fitted effect of over 55% in size
Target sequence (A8B2U2 whole entry, looked up): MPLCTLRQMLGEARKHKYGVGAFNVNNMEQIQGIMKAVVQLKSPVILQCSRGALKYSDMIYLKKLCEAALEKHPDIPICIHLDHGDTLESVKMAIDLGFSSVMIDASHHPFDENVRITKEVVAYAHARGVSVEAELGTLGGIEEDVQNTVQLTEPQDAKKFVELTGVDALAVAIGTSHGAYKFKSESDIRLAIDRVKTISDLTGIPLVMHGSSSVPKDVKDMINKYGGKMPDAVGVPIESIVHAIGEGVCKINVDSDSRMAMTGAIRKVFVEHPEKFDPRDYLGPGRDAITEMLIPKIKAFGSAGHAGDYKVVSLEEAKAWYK
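Giardia FBPA (40 nM reagent) was preincubated 10 min at RT with compound (up to 57.5 uM final), then substrate plus GAPDH/TPI/NAD/arsenate coupling system with diaphorase/resazurin was added; resorufin fluorescence (525/598 nm) was read after 20 min.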
NS1 function inh: qHTS Assay for Inhibitors of Influenza NS1 Protein Function. Potency, µM (highest dose often 46.1 µM), for inactives: top-dose activity, positive = more growth. hit rate 0.4% among 270,000. AID 2326, 2010; calls by dose curve; also: potency is read from the fitted curve at half-maximal effect; actives are rising curves; nearly all actives have a fitted effect of over 50% in size
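In this qHTS, NS1 from influenza A is expressed in budding yeast, where it slows growth. Cells are switched from glucose to 2% galactose medium (pH 6.0, -URA), treated with compound, and growth recovery is read at OD600.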
Pf growth 96h: Primary qHTS for delayed death inhibitors of the malarial parasite plastid, 96 hour incubation; AID 504834, 2011; Potency, µM (titrated, usually from 28.7 µM), without a hit: top-dose activity change, negative = inhibition, actives largely listed as inhibitors; hit rate 6.9% among 320,000; P. falciparum luciferase reporter growth, 96 h; also: potency is read from the fitted curve at half-maximal effect; % is scaled to controls: 0 for no effect and ±100 for the full control effect
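Luminescence readout: decreased luciferase signal marks inhibited growth of reporter-expressing P. falciparum in infected red cells (2% hematocrit, 0.05% parasitemia final), exposed to compound two generations (96 h, 37 C, 5% CO2).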
Cycloheximide cs: Cycloheximide Counterscreen for Small Molecule Inhibitors of Shiga Toxin; max response, %; cell reporter, cycloheximide protein synthesis inhibition counterscreen; hit rate 12% among 300,000; in the data active = max response mostly above about 13%, no sharp cut-off; inactive = mostly below about 14%; also: read at 38.3 µM for the half of the compounds with a filed dose; 0% is about no effect
Pf growth 48h: Primary qHTS for delayed death inhibitors of the malarial parasite plastid, 48 hour incubation. hit rate 5.9% among 310,000. P. falciparum luciferase growth in erythrocytes, 48 h. Potency, µM (series often up to 28.7 µM), for inactives: top-dose activity change, negative = inhibition, actives largely listed as inhibitors; also: potency is read from the fitted curve at half-maximal effect; % is scaled to controls: 0 for no effect and ±100 for the full control effect
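Here the parasites carry a stable luciferase gene and grow inside erythrocytes in Albumax-based RPMI medium with compound for one erythrocytic cycle. Activity is scored as loss of luminescent signal.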
Active calls of the source: *. Unless noted, calls follow the shape of the dose curve; as a rule, active = well fitted curve in the direction sought with a large enough effect; inconclusive = small, poorly fitted or top-dose-only effect, or another doubt; inactive = no such curve, though single readings can be large; an effect the other way counts as inactive or inconclusive.

For CC(C)C(=O)NC(=S)NCC(=O)c1ccccc1 the results were Shiga inhibitor 25.7, FBPA Giardia inh 3.3%, NS1 function inh -9.4%, Pf growth 96h inconclusive, Cycloheximide cs 29.1* and Pf growth 48h 48.7%.
Cc1nc(SCCC(=O)O)c2ccccc2n1 was read as Shiga inhibitor -8.3, FBPA Giardia inh 12.6%, NS1 function inh 9.8%, Pf growth 96h inconclusive, Cycloheximide cs -0.1 and Pf growth 48h 9.9%.
For CC(=O)c1cc(C(=O)N2CCCC(C(=O)c3ccc(Cl)cc3)C2)cs1 (centres undefined) the results were Shiga inhibitor 17.7, FBPA Giardia inh 6.1%, NS1 function inh -0.2%, Pf growth 96h inconclusive, Cycloheximide cs 4.3 and Pf growth 48h 35.2%.
Screening CCOC(=O)N1N=C(c2ccc(OC)cc2)CC1(O)C(F)(F)F (centres undefined) returned Shiga inhibitor 48.9*, FBPA Giardia inh -0.8%, NS1 function inh 2.5%, Pf growth 96h 20.6%, Cycloheximide cs 42.5* and Pf growth 48h 69.7%.
`COC(C(=O)Nc1ccnn1C1CCN(Cc2ccc(CO)o2)CC1)c1ccccc1` (centres undefined) gave Shiga inhibitor -3.9, FBPA Giardia inh -0.4%, NS1 function inh 4.4%, Pf growth 96h 39.7%, Cycloheximide cs 11.1 and Pf growth 48h 24.5%.
Screening Nc1nc2nc3c(nc2c(=O)[nH]1)CN(c1ccc(C(=O)O)cc1)C3=O returned NS1 function inh -0.7%.
Screening CCNC(=S)NNC(=O)c1csc(CC)c1 returned Shiga inhibitor 3.0, FBPA Giardia inh -11.7%, NS1 function inh 7.1%, Pf growth 96h 169.0%, Cycloheximide cs -1.6 and Pf growth 48h 147.4%.
`Cc1cccc(CN(C(=S)Nc2c(C)cccc2C)c2cccnc2)c1` gave Shiga inhibitor 14.0, FBPA Giardia inh -10.5%, Pf growth 96h -7.6%, Cycloheximide cs 4.5 and Pf growth 48h -3.8%.
CCOC(=O)c1c(C)[nH]c(C(=O)NCc2ccco2)c1C was read as Shiga inhibitor 52.7*, FBPA Giardia inh 3.0%, Pf growth 96h 71.7%, Cycloheximide cs 43.5* and Pf growth 48h 52.5%.
CC(OC(=O)CCc1ccccc1)C(=O)Nc1ccc(Cl)cn1 (centres undefined) was read as Pf growth 96h 11.7% and Pf growth 48h -1.9%.
For COc1cccc(-c2nc(-c3ccccn3)no2)c1 the results were Shiga inhibitor -24.9, NS1 function inh -17.9%, Pf growth 96h inconclusive, Cycloheximide cs -10.5 and Pf growth 48h 33.6%.
Screening O=C(NCc1ccccn1)c1ccc(Cl)c(S(=O)(=O)N2CCOCC2)c1 returned Shiga inhibitor -12.1, FBPA Giardia inh 6.4%, NS1 function inh 11.4%, Pf growth 96h 0.9%, Cycloheximide cs 1.3 and Pf growth 48h inconclusive.
`CCc1ccc(C(=O)Nc2ccc(C)c(NS(C)(=O)=O)c2)cc1` gave Shiga inhibitor 39.2, FBPA Giardia inh -3.5%, NS1 function inh -10.9%, Pf growth 96h -6.0%, Cycloheximide cs 7.6* and Pf growth 48h 36.0%.
Screening NNc1nc2ccccc2nc1C(F)(F)F returned Shiga inhibitor -5.9, FBPA Giardia inh -14.2%, NS1 function inh -4.8%, Pf growth 96h -10.8%, Cycloheximide cs -1.8 and Pf growth 48h -7.5%.
O=C(Nc1ccc(C(=O)c2ccccc2)cc1)c1ccccc1 was read as Shiga inhibitor 147.7*, FBPA Giardia inh 14.1%, NS1 function inh -40.7%, Pf growth 96h inconclusive, Cycloheximide cs 55.9* and Pf growth 48h 42.9%.
`O=C(Cn1nnc(-c2cccs2)n1)N1CCOCC1` gave Shiga inhibitor 15.9, FBPA Giardia inh 2.2%, Pf growth 96h 9.28µM*, Cycloheximide cs 16.5 and Pf growth 48h 9.6%.
Screening Cc1ccc(/C=C2\C(=O)NC(=S)N(c3ccccc3F)C2=O)s1 returned Shiga inhibitor 8.3, FBPA Giardia inh -10.0%, NS1 function inh 5.9%, Pf growth 96h 4.2%, Cycloheximide cs 3.5 and Pf growth 48h 6.6%.
Screening CCCCOc1ccc(-n2nc(C)cc2C)nn1 returned Shiga inhibitor 54.8*, FBPA Giardia inh -1.2%, NS1 function inh -50.7%, Pf growth 96h inconclusive, Cycloheximide cs 28.6* and Pf growth 48h 49.7%.
Cc1cc(C)cc(NCc2ccncc2)c1 was read as Shiga inhibitor 4.5, FBPA Giardia inh -5.2%, NS1 function inh inconclusive, Pf growth 96h inconclusive, Cycloheximide cs -0.7 and Pf growth 48h 12.7%.
`CC1CCN(CCCCOc2ccc(C(=O)c3ccccc3)cc2)CC1` gave Shiga inhibitor -5.2, FBPA Giardia inh -15.6%, NS1 function inh 0.1%, Pf growth 96h inconclusive and Cycloheximide cs 0.8.
`COc1ccc(C(C(=O)NCC2CCCO2)N(C(=O)CNC(=O)c2cccs2)c2ccc(C)cc2)cc1OC` (centres undefined) gave Shiga inhibitor -6.0, FBPA Giardia inh -1.0%, NS1 function inh -6.2%, Pf growth 96h -3.9%, Cycloheximide cs -1.3 and Pf growth 48h 10.4µM*.
CCc1ccc(S(=O)(=O)/N=C2\C=C(Nc3cccc(C(=O)O)c3)C(=O)c3ccccc32)cc1 was read as Shiga inhibitor 15.6, NS1 function inh 5.1%, Pf growth 96h -14.3%, Cycloheximide cs 1.8 and Pf growth 48h 1.65µM*.
O=C(c1cc(F)c(F)cc1Cl)N1CCN(CCc2ccccc2)CC1 was read as FBPA Giardia inh 4.0%, NS1 function inh 7.3%, Pf growth 96h -13.5%, Cycloheximide cs -1.5 and Pf growth 48h -7.4%.
For COc1ccc(CCNC(=O)C2CCN(S(=O)(=O)c3ccc(C)cc3)CC2)cc1 the results were Shiga inhibitor 15.8, FBPA Giardia inh 18.2%, NS1 function inh inconclusive, Pf growth 96h inconclusive, Cycloheximide cs 2.9 and Pf growth 48h inconclusive.
For CC(=O)N1CCC(O)(c2ccc3c(c2)OCO3)CC1 the results were Shiga inhibitor -8.7, FBPA Giardia inh -4.2%, NS1 function inh 10.9%, Pf growth 96h 0.0%, Cycloheximide cs 1.3 and Pf growth 48h -5.7%.
For O=C(C#Cc1ccccc1)c1ccco1 the results were Shiga inhibitor -14.7, FBPA Giardia inh -2.8%, NS1 function inh -128.2%, Pf growth 96h -17.1%, Cycloheximide cs -7.0 and Pf growth 48h -29.8%.
`Cc1[nH]n(C(N)=S)c(=O)c1N=Nc1cccc(Cl)c1` gave Shiga inhibitor 60.2*, FBPA Giardia inh inconclusive, NS1 function inh -42.1%, Pf growth 96h 15.0% and Cycloheximide cs 31.7*.
